Assay [1] can be described thus: qHTS assay for small molecule agonists of the p53 signaling pathway (AID 651631; calls by dose curve; further: nearly all actives have a fitted effect of over 15% in size; further: potency means the concentration at half of the fitted maximal effect). In short, it runs like this:
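HCT-116 p53RE-bla reporter line, 16 h compound treatment at 37 °C, then fluorescence after 2 h with B/G FRET substrate.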
On the technique in general: In qHTS, concentration-response curves come from the screen itself.

Assay [2] is described as follows: qHTS assay for small molecules that induce genotoxicity in human embryonic kidney cells expressing luciferase-tagged ATAD5 (AID 651632). Further: nearly all actives have a fitted effect of over 15% in size. In short, it runs like this: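 Concentration-response screen for ATAD5 upregulation in HEK293T luciferase reporter cells; 16 hr treatment at 37C, then luminescence after 30 min with Amplite at room temperature.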
The nature of assay [3]: qHTS assay for small molecule agonists of the p53 signaling pathway - cell viability (AID 651633; calls by dose curve; further: nearly all actives have a fitted effect of over 30% in size; further: potency means the concentration at half of the fitted maximal effect). An outline of the steps: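 Viability counter-read: CellTiter-Glo luminescence (30 min, room temperature) in the same p53RE-bla plates. These plates had been exposed to compounds for 16 h at 37 C.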
The nature of assay [4]: qHTS assay for small molecules that induce genotoxicity in human embryonic kidney cells expressing luciferase-tagged ATAD5 - cell viability (AID 651634; calls by dose curve; further: nearly all actives have a fitted effect of over 25% in size). In short, it runs like this: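 15.5 hr compound or vehicle exposure of HEK293T cells expressing luciferase-tagged ATAD5 at 37C; live-cell protease activity is read by fluorescence after 30 min of CellTiter-Fluor.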
Assay [5] can be described thus: qHTS assay for small molecule disruptors of the mitochondrial membrane potential - cell viability (AID 720634; calls by dose curve; further: nearly all actives have a fitted effect of over 20% in size; further: potency means the concentration at half of the fitted maximal effect). An outline of the steps: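 In this qHTS format, HepG2 cells plated overnight were pinned with compound, incubated 1 hr, and assayed for ATP luminescence with CellTiter-Glo after m-MPI dye addition.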
The nature of assay [6]: qHTS assay to test for compound auto fluorescence at 590 nm (red) in HepG2 cells (AID 720674). An outline of the steps:
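1 hr compound incubation on HepG2 cells, 37 C, 5% CO2; plate read ex 540 nm / em 590 nm; intensities reported as Rose Bengal sodium equivalents.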

The nature of assay [7]: qHTS assay to test for compound auto fluorescence at 535 nm (green) in HepG2 cells (AID 720675).
Assay [8] can be described thus: qHTS assay to test for compound auto fluorescence at 460 nm (blue) in HEK293 cells (AID 720678). An outline of the steps:
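HEK293 cells (2,000 per well, medium with 10% dialyzed FBS) attached for 4-5 hr at 37C, then received compound and stood overnight at 37C, 5% CO2. Blue fluorescence was read at Ex/Em 405/460 nm and expressed relative to triamterene.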

Assay [9] in a line: qHTS assay to test for compound auto fluorescence at 590 nm (red) in HEK293 cells (AID 720679). In short, it runs like this:
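HEK293 cells (2,000/well, medium with 10% dialyzed FBS) attached for 4-5 hr at 37C, received 23 nL compound and were incubated overnight at 37C, 5% CO2. Red fluorescence was then read at 540/590nm Ex/Em, referenced to Rose Bengal sodium.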

The nature of assay [10]: qHTS assay to test for compound auto fluorescence at 535 nm (green) in HEK293 cells (AID 720680).
Assay [11] can be described thus: qHTS assay to test for compound auto fluorescence at 460 nm (blue) in HEK293 cell free culture (AID 720681). An outline of the steps: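 Blue fluorescence (Ex 405/Em 460 nm, triamterene-equivalent) was read immediately after pin transfer of compound or DMSO into medium (DMEM, 10% FBS) without cells.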
A short description of assay [12]: qHTS assay to test for compound auto fluorescence at 535 nm (green) in HEK293 cell free culture (AID 720682). In short, it runs like this: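 Steps: dispense DMEM/10% FBS into empty wells; pin in compound or DMSO; measure fluorescence at 485/535 nm. Values are fluorescein equivalents.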
Assay [13] is described as follows: qHTS assay to test for compound auto fluorescence at 460 nm (blue) in HepG2 cell free culture (AID 720685). An outline of the steps: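 Cell-free plates of MEM plus 10% FBS received 23 nL compound or DMSO vehicle; blue-channel (405/460 nm) intensity scored against triamterene as reference fluorophore.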
A short description of assay [14]: qHTS assay to test for compound auto fluorescence at 535 nm (green) in HepG2 cell free culture (AID 720686).
A short description of assay [15]: qHTS assay to test for compound auto fluorescence at 460 nm (blue) in HepG2 cells (AID 720687). An outline of the steps: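 Blue-channel autofluorescence (Ex/Em 405/460 nm, triamterene-equivalent) was measured after 1 hr compound exposure at 37 C, 5% CO2. Cells were HepG2, plated overnight at 37 C in MEM plus 10% FBS.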
Assay [16] has as its target Glucocorticoid receptor (Homo sapiens) (UniProt P04150). Nature of the assay: qHTS assay to identify small molecule antagonists of the glucocorticoid receptor (GR) signaling pathway (AID 720692; active means well fitted inhibition curve with a large enough effect in the signal ratio in the repeat runs, not every such curve was filed as active; the % refers to the signal ratio; further: potency means the concentration at half of the fitted maximal effect). An outline of the steps:
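Tox21 10K library screened in concentration-response for blockade of dexamethasone (5 nM final)-induced GRE-bla reporter activity in HeLa cells; 18 h treatment, fluorescence read.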

Assay [17] can be described thus: qHTS assay for small molecule disruptors of the mitochondrial membrane potential (AID 720635). Further: potency means the concentration at half of the fitted maximal effect. In short, it runs like this:
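Mitochondrial membrane potential tracked with Mito-MPS dye, red aggregates (ex 540/em 590 nm) against green monomers (ex 490/em 535 nm). Compound treatment 1 hr at 37C, dye 30 min in HepG2.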

Assay [18] can be described thus: qHTS assay to test for compound auto fluorescence at 590 nm (red) in HEK293 cell free culture (AID 720683). In short, it runs like this:
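Red-channel autofluorescence of compounds in culture medium (DMEM, 10% FBS), no cells, measured at 540/590 nm. Rose Bengal sodium is the reference fluorophore for equivalence.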

Assay [19] can be described thus: qHTS assay to test for compound auto fluorescence at 590 nm (red) in HepG2 cell free culture (AID 720684). In short, it runs like this: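 Cell-free; medium MEM + 10% FBS; compound or DMSO added by pintool; read Ex 540/Em 590 nm; Rose Bengal sodium as red reference fluorophore.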
For assay [20], the target named is Glucocorticoid receptor (Homo sapiens) (UniProt P04150). The assay can be described thus: qHTS assay to identify small molecule agonists of the glucocorticoid receptor (GR) signaling pathway (AID 720691; active means well fitted activation curve with a large enough effect in the signal ratio in the repeat runs, not every such curve was filed as active; the % refers to the signal ratio). The conditions noted are these: GR-bla HeLa, beta-lactamase reporter ratio, 18 h; activation: at 62.4 µM (top of the series). In short, it runs like this:
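Measures GR pathway activation through a GRE-beta-lactamase reporter stably integrated in HeLa cells, with 18 h compound treatment at 37 C and fluorescence detection using a FRET substrate.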

SMILES strings stand for the structures. “And” between values parts separate entries of the source, which are not always exact repeats. Equal values may be shown once. Unmarked numbers belong to inactive results. Records with an inconclusive call do not appear. The source made the active and inactive calls. Unless noted, the call rests on the fitted dose curve; in most records, active means well fitted curve in the direction sought with a large enough effect in the repeat runs; inconclusive means weak or mixed curves; inactive means no such curve, though single readings can be large; an effect the other way counts as inactive or inconclusive.

Chain of Glucocorticoid receptor (Homo sapiens) (P04150 whole entry, looked up): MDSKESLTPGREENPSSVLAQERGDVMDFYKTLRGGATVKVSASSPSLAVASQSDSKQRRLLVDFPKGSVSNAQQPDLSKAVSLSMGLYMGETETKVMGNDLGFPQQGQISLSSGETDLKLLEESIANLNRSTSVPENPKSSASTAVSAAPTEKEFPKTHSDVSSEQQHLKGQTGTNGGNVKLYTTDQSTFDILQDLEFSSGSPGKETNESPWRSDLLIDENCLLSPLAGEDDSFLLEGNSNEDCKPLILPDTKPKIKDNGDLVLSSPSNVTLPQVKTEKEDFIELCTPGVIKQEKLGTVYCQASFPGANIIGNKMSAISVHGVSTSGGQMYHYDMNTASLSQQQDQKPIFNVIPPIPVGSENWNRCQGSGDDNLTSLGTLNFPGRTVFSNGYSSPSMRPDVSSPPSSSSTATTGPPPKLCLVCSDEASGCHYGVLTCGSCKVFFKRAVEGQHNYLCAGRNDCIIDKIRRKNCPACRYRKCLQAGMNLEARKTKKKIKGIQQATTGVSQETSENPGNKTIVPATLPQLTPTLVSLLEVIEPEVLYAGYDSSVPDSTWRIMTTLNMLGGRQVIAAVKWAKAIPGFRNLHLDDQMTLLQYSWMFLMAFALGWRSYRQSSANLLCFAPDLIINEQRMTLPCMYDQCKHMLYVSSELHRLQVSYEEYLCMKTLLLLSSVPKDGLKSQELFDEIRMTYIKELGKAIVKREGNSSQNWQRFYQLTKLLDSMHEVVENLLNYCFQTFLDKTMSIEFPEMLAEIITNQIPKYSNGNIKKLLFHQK

Consider `Nc1cc(Cl)ccc1Cl`, for which the Potency entry in assay [1], in [2], in assay [3], in assay [4], in assay [5] and in assay [7] was “inactive” each time. Further, the Potency result in assay [8], in assay [11], in assay [13], in assay [14], in assay [15] and in [16] was “inactive” each time. The compound was classed as inactive in assay [6], in assay [9], in assay [10] and in assay [12].
On to `CSC1=N[C@@](C)(c2ccccc2)C(=O)N1Nc1ccccc1`, for which the Potency entry in assay [1], in assay [2], in assay [3], in assay [4], in assay [7] and in assay [8] was “inactive” in each case. Besides, the Potency entry in assay [11], in assay [13], in assay [14], in assay [15] and in [20] was “inactive” throughout. Also, the Potency in assay [17] is 61.1 µM (active). Moreover, the outcome in assay [9], in assay [10], in assay [12], in [18] and in assay [19] was inactive.
Consider `O=C1C(Cl)=C(Cl)C(=O)C(Cl)=C1Cl`, for which the Potency in [1] was 30.5 µM (active) and 6.11 µM (active); in [3], 19.3 µM (active) and 21.7 µM (active); in [5] it was 30.5 µM (active) and 27.3 µM (active); in assay [17], 8.6 µM (active) and 8.63 µM (active); in assay [16] it was 30.9 µM (active). Besides, the Potency entry in assay [2], in assay [4], in assay [7], in assay [8], in assay [11] and in assay [13] was “inactive” in each case. The Potency entry in [14], in [15] and in assay [20] was “inactive” throughout. For the same compound, the call in assay [9], in [10], in assay [12], in assay [18] and in assay [19] was inactive.
Turning to `C=Cc1cccc(CCl)c1`, the Potency result in assay [1], in [2], in assay [3], in [5], in assay [17] and in assay [7] was “inactive” in each case. In addition, the Potency result in [8], in [11], in assay [13], in assay [14], in assay [15] and in assay [20] was “inactive” throughout. For the same compound, the Potency entry in assay [16] is “inactive”. Also, the compound was classed as inactive in assay [6], in assay [9], in assay [10], in assay [12], in assay [18] and in assay [19].
As to `CO/N=C(\C(=O)OC)c1ccccc1CO/N=C(\C)c1cccc(C(F)(F)F)c1`, the Potency in [1] is 1.09 µM (active); in [5] it was 21.7 µM (active); in assay [17] it was 9.69 µM (active). For the same compound, the Potency result in assay [2], in assay [4], in assay [7], in assay [8], in [11] and in [13] was “inactive” throughout. Also, the Potency result in [14] and in assay [15] was “inactive” each time. The result in assay [6], in assay [10], in assay [12], in assay [18] and in assay [19] was inactive.
For `CC(C)=CCN1CC[C@@]2(C)c3cc(O)ccc3C[C@@H]1[C@@H]2C`, the Potency entry in assay [1], in assay [2], in assay [3], in assay [5], in assay [17] and in assay [7] was “inactive” throughout. The Potency result in assay [8], in assay [11], in assay [13], in assay [14] and in assay [15] was “inactive” each time. Further, the outcome in assay [9], in [10], in assay [12], in assay [18] and in assay [19] was inactive.
As for `[O]=[Cr][O][Cr]=[O]`, the Potency result in assay [1], in assay [2], in assay [3], in assay [4], in assay [7] and in [8] was “inactive” in each case. Moreover, the Potency result in [11], in assay [13], in assay [14], in [15], in assay [20] and in assay [16] was “inactive” throughout. In addition, the call in assay [6], in assay [9], in assay [10], in assay [12] and in [18] was inactive.

Source of the values: PubChem BioAssay (Tox21).
